# Compound activity from PubChem BioAssay.
# A selection: hits, their analogues and other compounds. The true share with any hit is near 15%.
# TDP1 cell CPT = DT40-hTDP1 cell growth loss with CPT | chicken DT40 Tdp1-/-;hTDP1 cells + 20 nM CPT, ATP luminescence, 48 h | Potency, µM (series often up to 46.2 µM), actives largely listed as inhibitors | actives 12% (n = 420,000); note: nearly all actives have a fitted effect of over 55% in size
#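 Chicken DT40 Tdp1-/- cells stably complemented with human TDP1 were seeded at 400 cells/well in medium containing 20 nM camptothecin, exposed to pin-transferred compounds, and grown at 37 °C for at least 48 hr. Viability was read as ATP luminescence.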
# ALOX12 inh = ALOX12 (human) lipoxygenase inhibition; purified 12hLO, xylenol orange hydroperoxide absorbance; Potency, µM (highest dose often 108 µM), most hits filed as inhibitors; actives 1.1% (n = 580,000)
#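 Purified human 12hLO (150 nM final) in 25 mM Hepes, 0.01% Triton X-100, pH 7.0 was preincubated 15 min at room temperature with compound. Then 40 uM arachidonic acid was added, 30 min. Hydroperoxide was read by Fe-XO absorbance ratio 573/405 nm.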
# ELG1 repair inh = blocks ELG1-dependent DNA repair in HEK293T cells; Potency, µM (titrated, usually from 46.1 µM), actives largely listed as inhibitors; HEK293T ELG1-luciferase reporter, luminescence, 16 h; DNA damage induced by 5-fluorouridine; actives 2.3% (n = 330,000); AID 504467; note: nearly all actives have a fitted effect of over 55% in size
#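 Cells (2,000 per well) received 5-fluorouridine plus test compound or DMSO and were incubated 16 hr at 37 °C, 5% CO2. Luciferase activity was read by luminescence 30 min after ONE-Glo addition; signal suppression marked inhibition of damage-induced ELG1 function.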
# RORgamma inh = inhibitors of mouse ROR gamma transcriptional activity | P51450 | Drosophila S2 Gal4-RORgamma UAS-luciferase reporter, 20 h | Potency, µM (top dose mostly 53.6 µM), actives largely listed as inhibitors | actives 5.4% (n = 310,000) | AID 2551; note: nearly all actives have a fitted effect of over 60% in size
# Target sequence (P51450 whole entry, looked up, the tested form may be a part): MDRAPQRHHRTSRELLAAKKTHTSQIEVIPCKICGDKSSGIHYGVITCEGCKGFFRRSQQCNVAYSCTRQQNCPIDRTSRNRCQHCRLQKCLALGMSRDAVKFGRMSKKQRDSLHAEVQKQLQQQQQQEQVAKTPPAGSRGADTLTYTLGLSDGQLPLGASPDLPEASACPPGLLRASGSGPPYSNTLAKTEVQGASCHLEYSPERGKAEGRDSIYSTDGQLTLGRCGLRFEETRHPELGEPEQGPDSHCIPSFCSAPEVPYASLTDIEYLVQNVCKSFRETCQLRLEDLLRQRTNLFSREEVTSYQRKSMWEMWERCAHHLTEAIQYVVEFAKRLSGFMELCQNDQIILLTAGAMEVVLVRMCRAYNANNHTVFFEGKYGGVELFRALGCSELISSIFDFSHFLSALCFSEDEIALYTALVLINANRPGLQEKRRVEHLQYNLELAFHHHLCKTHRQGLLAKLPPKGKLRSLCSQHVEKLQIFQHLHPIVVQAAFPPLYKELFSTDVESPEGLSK
#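 Schneider cells (Drosophila), stable Gal4 DBD–ROR gamma + UAS-luc; 1 hr cmpd preincubation; Cu2+ induction 700 uM final; 20 hr ambient; luminescence.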
# VP16 counter = Gal4-VP16 reporter inhibition counter-screen; Drosophila S2 Gal4-VP16 UAS-luciferase, luminescence, 20 h; Potency, µM (titrated, usually from 53.6 µM), actives largely listed as inhibitors; actives 3.5% (n = 310,000);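 note: Gal4-VP16 expression switched on by copper sulfate through the metallothionein promoter; nearly all actives have a fitted effect of over 50% in size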
# TDP1 cell noCPT = qHTS for Inhibitors of human tyrosyl-DNA phosphodiesterase 1 (TDP1): qHTS in cells in absence of CPT; DT40 Tdp1-/- hTDP1 cells, no CPT, ATP luminescence, 48 h; actives 15% (n = 420,000); Potency, µM (titrated, usually from 46.2 µM), usual class: inhibitors; note: nearly all actives have a fitted effect of over 55% in size
#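 Growth of hTDP1-complemented DT40 Tdp1-knockout cells is measured by ATP luminescence after at least 48 hr compound exposure at 37 °C, with DMSO substituting for the 20 nM CPT used in the parallel screen.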
# Numbers stand for hits; - = inactive; ? = inconclusive; . = no result given; [ ] = remark or other dose. Calls come from the whole dose curve; as a rule, active = well fitted curve in the direction sought with a large enough effect; inconclusive = small, poorly fitted or top-dose-only effect, or another doubt; inactive = no such curve, though single readings can be large; an effect the other way counts as inactive or inconclusive.
SMILES,TDP1 cell CPT,ALOX12 inh,ELG1 repair inh,RORgamma inh,VP16 counter,TDP1 cell noCPT
COc1ccc(-n2nnnc2C(c2cccc(OC)c2OC)N2CCC(n3c(=O)[nH]c4ccccc43)CC2)cc1 (stereo unspecified),8.2µM,-,.,.,.,5.2µM
O=C(NCc1ccccc1)[C@H]1CN2CCC1C[C@@H]2Cn1cc(C2(O)CCCCC2)nn1 (stereo partly specified),.,-,.,.,.,.
CN(C)C1(c2nnnn2CCOC(=O)Nc2ccc(Cl)cc2)CCCCC1,?,-,?,-,-,18µM
c1ccc2c(c1)CN(Cc1ccc3c(c1)OCO3)Cc1cnnn1-2,?,-,.,.,.,10.3µM
CNC1CCc2ccccc21 (stereo unspecified),.,-,.,.,.,.
COc1cc2c(c(OC)c1OC)-c1ccc(O)cc1C(NC(C)=O)CC2 (stereo unspecified),0.206µM,-,.,.,.,0.184µM
Cc1ccc(C(C)C)cc1OCC(=O)N1CCN(Cc2nc(N)c3ccccc3n2)CC1,.,-,.,.,.,.
COc1ccc(S(=O)(=O)N2[C@H]3CC[C@@H]2c2cnc(-c4ccccc4)nc2C3)cc1,.,-,.,.,.,.
CN1C(=O)NC(=O)/C(=C/c2ccc([N+](=O)[O-])s2)C1=O,4.11µM,?,-,-,-,3.26µM
c1ccc(CCCN2CCN(CCOC(c3ccccc3)c3ccccc3)CC2)cc1,9.2µM,?,.,31.6µM,?,13µM
COc1ccccc1CCNCc1cccs1,.,-,.,.,.,.
Cc1cccc(-n2c(/C=C/c3ccccc3O)nc3ccccc3c2=O)c1,?,-,.,.,.,?
Clc1cccc(N2Cc3cc(N4CCOCC4)ccc3-n3nncc3C2)c1,18µM,-,.,.,.,?
Cc1cccc(-n2c(/C=C/c3cccc4ccccc34)nc3ccccc3c2=O)c1,9.2µM,-,.,.,.,6.51µM
Cc1cccc(NC(=O)c2ccc(F)c(S(=O)(=O)N3CCN(c4ccc(F)cc4)CC3)c2)c1,?,?,.,.,.,16µM
CC([C@H](O)c1ccccc1)N(C)C (stereo partly specified),.,.,.,-,-,.
CN(C)c1ccc(P(=O)(OC2CCCCC2)C(Nc2ccccc2)c2cccnc2)cc1 (stereo unspecified),?,?,?,-,-,21µM
CCCCCCCCCc1ccc(OCCOCCO)cc1,2.99µM,.,.,.,.,2.99µM
O=c1[nH]c(=S)[nH]c(O)c1N=Nc1cc2c(cc1[N+](=O)[O-])OCO2,?,-,-,-,-,?
COc1ccc(OC)c(S(=O)(=O)NC[C@H]2C[C@@H]3CCN2C[C@@H]3c2cc(-c3cccs3)nn2C)c1,.,-,.,.,.,.
CCOC(=O)C1(c2ccccc2)CCN(CC(=O)c2ccc(NC(C)=O)cc2)CC1,?,-,.,.,.,?
C[C@]1(O)CCC2C3CC[C@@H]4CC(=O)CC[C@]4(C)C3CC[C@@]21C (stereo partly specified),18µM,-,-,.,.,?
CCCCCCn1c(=O)c(C(=O)Nc2cnccn2)c(O)c2ccccc21,0.82µM,-,?,-,-,0.58µM
CCCCn1c(=O)c(C=Nc2cc([N+](=O)[O-])ccc2OC)c(O)n(CCCCl)c1=O,-,-,20.6µM,?,-,-
Cc1nn(-c2cccc(Cl)c2)c2c1C(c1ccsc1)SCC(=O)N2 (stereo unspecified),.,-,.,.,.,.
SMILES,TDP1 cell CPT,ALOX12 inh,ELG1 repair inh,RORgamma inh,VP16 counter,TDP1 cell noCPT
CN1C2CCC(C)(C)C1CC(OC(=O)C(O)(c1cccs1)c1cccs1)C2 (stereo unspecified),.,-[22.9 µM],.,.,.,.
CNCCc1ccc(OC)c(OC)c1,-,-,-,-,-,-
CCCCCc1cc(O)cc(O)c1,.,.,.,-,-,.
Cc1oc2cc(OCC(=O)N3CCN(CCO)CC3)ccc2c(=O)c1Oc1ccccc1,.,-,.,.,.,.
COC(=O)C1=C(c2ccc(F)cc2OCc2ccccc2)C[C@@H]2CC[C@H]1N2C(=O)NCC1CC1,7.31µM,-,-,.,.,8.2µM
O=c1[nH]c(=S)n(Cc2ccc(F)cc2)c(O)c1/C=N/N1CCCCCC1,-,35µM,-,?,?,?
CC(C)n1c(N2CCN(S(=O)(=O)c3cccc([N+](=O)[O-])c3)CC2)nc2ccccc21,?,-,23µM,?,-,12µM
COc1ccc(-c2ccc3c(c2)CN(c2cccc(Cl)c2)Cc2cnnn2-3)cc1,?,18µM,.,.,.,?
CC(C)COP(=O)(OCC(C)C)C(Nc1ccccc1)c1ccccc1 (stereo unspecified),?,?,?,-,-,?
Cc1ccc2c(c1Cl)NC(C(=O)O)C1CC(Sc3ccccc3[N+](=O)[O-])C(Cl)C21 (stereo unspecified),-,.,-,-,-,-
COCCN1C[C@@H]2CN(C(=O)c3cnc[nH]c3=O)C[C@]2(C(=O)O)C1,.,-,.,.,.,.
CC1CCN(c2ccccc2NC(=O)c2cc3ccccc3o2)CC1,?,-,-,-,-,?
COc1ccc(C)cc1NC(=O)c1cn(C)c2ccccc12,.,-,.,.,.,.
O=c1c2ccccc2nc(/C=C\c2ccccc2F)n1-c1ccc(O)cc1,?,-,.,.,.,?
Cc1cccc(-n2c(O)c(/C=C/C=Nc3ccccc3)c(=O)[nH]c2=O)c1,-,-,-,-,-,?
COc1cc2c(c(OC)c1OC)-c1ccc(O)c(=O)cc1[C@@H](NC(C)=O)CC2,5.17µM,-,?,-,-,6.51µM
CC(=O)c1cccc(-c2ccnc3c2CC(C(=O)NCCc2ccccc2)O3)c1 (stereo unspecified),4.6µM,-,.,.,.,3.7µM
COc1ccc(OC)c(CN2CCN(C(=O)COc3cccc(C)c3)CC2)c1,26µM,?,-,-,-,?
Cc1nc(-c2cccs2)cc([C@H]2CN3CC[C@H]2C[C@@H]3COC(=O)Nc2ccc(C(C)C)cc2)n1,.,44.7µM,.,.,.,.
CN1CCN(c2nc3ccccn3c(=O)c2C=C2C(=O)N(C)C(=O)N(C)C2=O)CC1,-,.,-,-,-,-
Cc1ccc(C)c(CN2C(=O)c3ccccc3Sc3ccc(C(=O)N4CCC5(CC4)OCCO5)cc32)c1,?,-,.,.,.,20.6µM
COc1cc2c(cc1OCC1CCCC1)N(C(=O)C1CCC(C)CC1)CC21CCN(CC(=O)O)CC1 (stereo unspecified),.,-,.,.,.,.
COc1ccc(C(=O)C2CCCN(Cc3ccsc3)C2)cc1OC (stereo unspecified),-,-,-,-,-,-
CCN(CC)C(=O)Oc1nnc(SC(C)C)n1-c1ccc(Cl)c(Cl)c1,?,-,?,-,-,23µM
Cc1ccc(-n2c(O)c(/C=C3/C(c4ccccc4)=Nc4ccccc43)c(=O)[nH]c2=O)cc1,5.8µM,?,?,?,-,7.3µM
COc1ccc(N2C(=O)NC(=O)/C(=C\c3ccccc3[N+](=O)[O-])C2=O)cc1,-,?,-,-,-,-
CCN(CC)C(=O)c1ccc(NC(=O)c2cccc(S(=O)(=O)N3CCN(Cc4ccccc4)CC3)c2)cc1,18µM,-,?,.,.,13µM
